# According to PubChem BioAssay (EPA / NIEHS):
# Results filed as inconclusive are left out. The source made the active and inactive calls. The calls were made as follows: active = hit-call score of the fitted dose curve at least 0.9, where 1 is the maximum; inconclusive = response in the unintended direction; inactive = score below 0.9.
# Read-out: ABC Transporter (ABCB1), ABCB1 (gene 5243)
# Assay: CLD_ABCB1_6hr: CellzDirect (CLD) Gene Expression Assay for ABC Transporter (ABCB1) at 6 hours (AID 2283659);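 also: hits raise ABCB1 transcript above the DMSO vehicle baseline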
# Description: CLD_6hr is a cell-based, multiplexed-readout assay that uses hepatocyte, a human liver primary cell, with measurements taken at 6 hours after chemical dosing in a 96-well plate.CLD_ABCB1_6hr is one of 16 assay component(s) measured or calculated from the CLD_6hr assay. It is designed to make measurements of mRNA induction, a form of inducible reporter, as detected with chemiluminescence signals by Quantitative Nuclease Protection Assay (qNPA) technology.Data from the assay component CLD_ABCB1_6hr was analyzed at the endpoint, CLD_ABCB1_6hr, in the positive analysis fitting direction relative to DMSO as the negative control and baseline of activity. Using a type of inducible reporter, gain-of-signal activity can be used to understand changes in the reporter gene as they relate to the gene ABCB1. Furthermore, this assay endpoint can be referred to as a primary readout. To generalize the intended target to other relatable targets, this assay endpoint is annotated to the transporter intended target family, where subfamily is ABC transporter.
# Human hepatocyte cultures were treated daily for two consecutive days with fresh dosing solutions containing appropriate concentrations of the 320 ToxCast chemicals (chemical identities were blinded to CellzDirect and other ToxCast collaborators), vehicle control (0.2% DMSO), and positive control inducers as summarized in Table 1. Due to the large number of treatment groups and chemicals examined, the ToxCast chemicals were divided into two groups (spanning two independent cultures of hepatocytes from separate donor preparations (Hu778: ToxCast plates 1 and 2; Hu776: ToxCast plates 3 and 4). Each preparation of human hepatocyte cultures was treated with respective vehicle control, medium only control, set of six positive controls/reference chemicals for the five hepatic receptor pathways, and a subset of eight of the ToxCast chemicals (indoxacarb, pyrithiobac-sodium, norflurazon, cyhalofop-butyl, methomyl, thiram, acetochlor, and propiconazole). These replicate data, coupled with internal replicates designed within the blinded ToxCast chemical library, provided additional data to evaluate interindividual differences between hepatocyte preparations and their potential impact on chemical profiles.Cell morphology and integrity were evaluated using phase-contrast microscopy as an indicator of hepatocyte cell health (Tyson & Green, 1987). Cultures for each treatment group (i.e., media, vehicle [0.2% DMSO], positive control inducers [multiple concentrations], and the ToxCast chemicals [multiple concentrations]) were observed and cell morphology was assessed relative to vehicle control cultures at each harvest time point (0, 6, 24, or 48 h). […] Images were evaluated at the conclusion of the study to assess changes in cell integrity and account for the effects of chemical exposure on uncharacteristic changes in concentration-dependent gene expression profiles. The results from these determinations of apparent cytotoxicity were annotated (yes/no) alongside the corresponding qNPA data for reference.At the conclusion of each treatment period, hepatocyte cultures (96-well) were washed with 1 volume of HBSS, lysed by addition of 25 ul ArrayPlate lysis buffer (HTG, Tucson, AZ), and 70 ul/well of Denaturation Oil, denatured by incubation at 95C for 10 min, and frozen at approximately -70C until analysis by nuclease protection assay (qNPA) (Roberts et al., 2007). For qNPA analysis, cell lysates were thawed at 50C for approximately 30 min, qNPA probes were added, and samples were incubated at 95C for 10 min to begin the detection process by denaturing the target RNA, dissociating the duplexes and secondary structure hybridization. At the conclusion of the hybridization period, S1 nuclease reagent was added to each sample to digest all nonprotected nucleotides at 50C for 60-90 min. […]
row,SMILES,outcome
1,C=C(C)CN(CC)c1c([N+](=O)[O-])cc(C(F)(F)F)cc1[N+](=O)[O-],inactive
2,COP(=S)(OC)SCn1nnc2ccccc2c1=O,inactive
3,CC(C)N1C(=O)N(c2ccccc2)CSC1=NC(C)(C)C,inactive
4,C=CCOC(=O)C(C)(C)OC(=O)c1cc(-n2c(=O)cc(C(F)(F)F)n(C)c2=O)ccc1Cl,inactive
5,CC(C)NC(=O)N1CC(=O)N(c2cc(Cl)cc(Cl)c2)C1=O,inactive
6,Clc1cccc(C(Cl)(Cl)Cl)n1,inactive
7,CCSC(=O)N1CCCCCC1,inactive
8,N#CN=C1SCCN1Cc1ccc(Cl)nc1,inactive
9,CS(=O)(=O)c1ccc(C(=O)C2C(=O)CCCC2=O)c([N+](=O)[O-])c1,inactive
10,CCOC(=O)C(C)OC(=O)c1cc(Oc2ccc(C(F)(F)F)cc2Cl)ccc1[N+](=O)[O-] (stereo not given),inactive
11,COc1cc(Cl)c(OC)cc1Cl,inactive
12,CC1(C)CON(Cc2ccccc2Cl)C1=O,inactive
13,CC1(C)C(C=C(Cl)Cl)C1C(=O)OC(C#N)c1cccc(Oc2ccccc2)c1 (stereo not given),inactive
14,CCOc1cc(C(C)(C)C)ccc1C1COC(c2c(F)cccc2F)=N1 (stereo not given),inactive
15,COCc1cnc(C2=NC(C)(C(C)C)C(=O)N2)c(C(=O)O)c1 (stereo not given),inactive
16,COC(=O)N(C(=O)N1CO[C@@]2(C(=O)OC)Cc3cc(Cl)ccc3C2=N1)c1ccc(OC(F)(F)F)cc1,inactive
17,OC(c1ccc(Cl)cc1)(c1ccc(Cl)cc1)C(Cl)(Cl)Cl,inactive
18,O=C1C2CC=CCC2C(=O)N1SC(Cl)(Cl)Cl (stereo not given),inactive
19,Nc1c(Cl)c(Cl)nc(C(=O)O)c1Cl,inactive
20,N#Cc1c(Cl)cccc1Cl,inactive

row,SMILES,outcome
1,O=C(O)c1c(Cl)ccc2cc(Cl)cnc12,inactive
2,Cc1cnc(C2=NC(C)(C(C)C)C(=O)N2)c(C(=O)O)c1 (stereo not given),inactive
3,CC(C)N1C(=O)c2ccccc2NS1(=O)=O,inactive
4,CCOc1nc(C(Cl)(Cl)Cl)ns1,inactive
5,COc1ccc(-c2ccccc2)cc1NNC(=O)OC(C)C,inactive
6,Cc1ccc(N=CN(C)C=Nc2ccc(C)cc2C)c(C)c1,inactive
7,CCOP(=O)(OCC)Oc1nc(Cl)c(Cl)cc1Cl,inactive
8,CC1(C)C(C(=O)OC(C#N)c2cccc(Oc3ccccc3)c2)C1(C)C (stereo not given),inactive
9,Cc1nc(N(C)C)nc(OC(=O)N(C)C)c1C,inactive
10,CCCCC(O)(Cn1cncn1)c1ccc(Cl)cc1Cl (stereo not given),inactive
11,CCOc1nc(F)cc2nc(S(=O)(=O)Nc3c(Cl)cccc3Cl)nn12,inactive
12,COCC(=O)N(c1c(C)cccc1C)C(C)C(=O)OC (stereo not given),inactive
13,Nc1c(Cl)c(F)nc(OCC(=O)O)c1Cl,inactive
14,CCOP(=S)(OCC)Oc1nc(Cl)n(C(C)C)n1,inactive
15,COCC(C)N(C(=O)CCl)c1c(C)csc1C (stereo not given),inactive
16,CC(C)(C)C(=O)C(Oc1ccc(Cl)cc1)n1cncn1 (stereo not given),inactive
17,CN=C=S,inactive
18,CCCN(CC)CC1COC2(CCC(C(C)(C)C)CC2)O1 (stereo not given),inactive
19,COC(=O)c1c(C(F)F)nc(C(F)(F)F)c(C2=NCCS2)c1CC(C)C,inactive
20,CCCC(=NOCC)C1=C(O)CC(CC(C)SCC)CC1=O (stereo not given),inactive
